Here are results for 57 molecules from PubChem BioAssay AID488969 (Vanderbilt High Throughput Screening Facility, 2010).

The full ranking holds about 110,000 compounds; the median of “z-score” is about -0.1, and the highest 2% start at about 2. The entries come from a sample that favours the highest values as a whole. Calls of active or inactive are those of the source.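 How the source made its calls: active means z-score in the third read window above 3 or below -3; inactive means the rest.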

The target of the assay is Metabotropic glutamate receptor 8 (Rattus norvegicus) (UniProt P70579). Put plainly: rat mGluR8 modulators via GIRK flux, primary screen, cell-based, thallium flux, HTS (AID 488969). As to conditions: HEK293 rat mGluR8, GIRK (G protein-gated inwardly rectifying potassium channel) thallium flux, FluoZin2; at 10 µM; stronger effect = higher value; submaximal glutamate (EC20) added with thallium.
Sequence of Metabotropic glutamate receptor 8 (Rattus norvegicus) (P70579 whole entry, looked up): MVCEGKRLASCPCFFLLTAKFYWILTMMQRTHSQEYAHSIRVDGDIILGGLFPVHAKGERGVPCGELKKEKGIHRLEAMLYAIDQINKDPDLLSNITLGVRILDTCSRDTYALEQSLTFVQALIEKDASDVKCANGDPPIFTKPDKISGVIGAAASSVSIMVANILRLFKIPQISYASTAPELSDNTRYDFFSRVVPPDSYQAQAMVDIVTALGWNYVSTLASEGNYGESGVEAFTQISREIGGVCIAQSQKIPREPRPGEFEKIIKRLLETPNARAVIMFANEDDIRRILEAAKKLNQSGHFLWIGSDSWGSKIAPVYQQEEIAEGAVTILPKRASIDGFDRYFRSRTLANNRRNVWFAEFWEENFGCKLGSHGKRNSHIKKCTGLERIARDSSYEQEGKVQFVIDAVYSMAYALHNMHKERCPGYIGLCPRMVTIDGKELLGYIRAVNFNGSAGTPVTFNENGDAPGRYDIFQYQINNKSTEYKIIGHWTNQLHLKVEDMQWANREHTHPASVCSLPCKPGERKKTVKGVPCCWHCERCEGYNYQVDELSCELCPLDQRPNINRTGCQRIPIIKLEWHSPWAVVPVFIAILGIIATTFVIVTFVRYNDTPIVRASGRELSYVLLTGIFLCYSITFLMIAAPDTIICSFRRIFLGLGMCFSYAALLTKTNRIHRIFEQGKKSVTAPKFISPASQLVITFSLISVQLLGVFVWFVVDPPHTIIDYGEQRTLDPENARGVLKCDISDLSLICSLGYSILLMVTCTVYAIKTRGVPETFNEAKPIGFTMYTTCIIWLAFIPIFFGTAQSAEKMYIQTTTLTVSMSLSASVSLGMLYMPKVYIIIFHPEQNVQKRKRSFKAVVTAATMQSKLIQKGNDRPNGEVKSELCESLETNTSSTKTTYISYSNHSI
In the case of `Cc1ccc(C)c(NC(=O)CSc2nnc(CCNC(=O)OC(C)(C)C)o2)c1`, the z-score came to 0.761.

Molecule `c1ccc(N(c2ccccc2)c2nc(-n3ccnc3)nc(-n3ccnc3)n2)cc1` had a z-score of -0.953.

As for `CC(C)CNC(=S)NC(=O)c1ccc(F)cc1`, the z-score is 7.84 (active).

Molecule `O=C(CCS(=O)(=O)c1ccccc1)Nc1nc2c(s1)COc1ccccc1-2` returned a z-score of -0.504.

As for `Cc1cccc(Oc2cc(NC(=O)c3ccccc3)cc([N+](=O)[O-])c2)c1`, the z-score is -0.382.

The molecule `O=C(NC1CCCCCC1)C1c2ccccc2C(=O)N1CCCN1CCOCC1` (configuration not stated) came in with a z-score of -0.316.

For `CCc1ccc(N/C(SC)=C(/C#N)C(N)=O)cc1`, the z-score is 0.119.

In the case of `Nc1ccc(C(=O)Nc2nc3ccccc3s2)cc1`, the z-score was -0.363.

For the molecule `O=C(NCCCN1CCC(Cc2ccccc2)CC1)C1CC(=O)N(C2CCCCCC2)C1` (configuration not stated), the z-score was 1.25.

Molecule `Cc1ccc(NC(=O)COC(=O)c2ccc3c(c2)OCO3)cc1S(=O)(=O)N1CCCCC1` registered a z-score of -0.401.

`Cc1ccsc1C(=O)OCC(=O)N1CC(=O)Nc2ccccc21` had a z-score of -0.081.

With `CCCN1CCC(NC(=O)Nc2ccc(F)cc2F)CC1`, the z-score was 2.81.

The molecule `CSC1=N/C(=C\c2ccc(C)cc2)C(=O)S1` gave a z-score of -0.344.

With `O=C(NCCN1CCCCC1)c1ccco1`, the z-score was 0.151.

As for `COc1ccc(CNC(=O)CSc2ccc(Br)cc2)cc1OC`, the z-score was determined as 0.192.

`Cc1cccc(OCCCSc2nc3ccccc3[nH]2)c1` registered a z-score of 0.357.

Take `Nc1nc(C2CCCCC2)cs1`: the z-score amounted to 0.293.

Consider `CCC(=O)Nc1ccc2c(c1)ncn2-c1ccccc1`, for which the z-score is 0.261.

Regarding `O=C(NNC(=S)NCc1ccccc1)c1ccc(OC(F)F)cc1`, the z-score was found to be 2.12.

Regarding `CCOC(=O)c1cc(-c2ccc(Cl)cc2)nc2c1c(C)nn2CCC#N`, the z-score is 3.13 (active).

`CSc1ccccc1NC(=O)C1CC(c2ccccc2O)=NO1` (configuration not stated): the z-score was determined as -0.288.

On to `CC(=O)NC1(C(F)(F)F)C(=O)NC(C)=C1C#N` (configuration not stated), for which the z-score was -1.29.

For the molecule `Cc1ccc(OC(=S)Nc2ccc(F)cc2)cc1`, the z-score came to 0.0616.

`c1ccc(-c2oc3ncnc(NCCCn4ccnc4)c3c2-c2ccccc2)cc1` gave a z-score of 0.609.

`COc1cccc(C2C(C(C)=O)=C(O)C(=O)N2CCc2c[nH]c3ccccc23)c1` (configuration not stated) returned a z-score of -0.32.

As for `COc1ccc(C(=O)N/N=C/c2ccc3cccc(OCc4ccccc4)c3n2)cc1`, the z-score is 3.81 (active).

For `O=c1[nH]c2ccc(Cl)cc2c(-c2ccccc2)c1N1CCN(CCO)CC1`, the z-score stood at 0.464.

The molecule `COc1ccc(Cl)cc1NC(=O)C1CC(=O)N(c2ccc(F)cc2)C1` (configuration not stated) showed a z-score of 0.0135.

In turn, `O=C(NCc1ccco1)c1cc(-c2ccc3c(c2)OCO3)on1` showed a z-score of -0.862.

For `COCc1nnc(NC(=O)c2ccco2)s1`, the z-score was 0.76.

`O=C(NCc1ccc(-c2nc3ccccc3s2)cc1)c1ccco1`: the z-score is -0.111.

For the molecule `C=CCNc1cnn(CC(C)=O)c(=O)c1Br`, the z-score was -0.0909.

In turn, `O=C(O)C1CC=CCC1C(=O)NCc1ccc2c(c1)OCO2` (configuration not stated) had a z-score of -0.618.

`O=C(CSCc1ccc(F)cc1)Nc1ccccc1` displayed a z-score of 0.0848.

`Cc1cccc(/C=C/C(=O)c2cc(Br)ccc(=O)c2O)c1`: the z-score came to 2.75.

`COC(=O)c1c(NC(=O)CN2CCN(S(=O)(=O)c3ccccc3)CC2)sc2c1CCC(C)C2` (configuration not stated): the z-score is -0.486.

As to `Cc1cc(C)n2nc(C(=O)OCC(=O)Nc3ccc4c(c3)OC(F)(F)O4)nc2n1`, the z-score is -0.0308.

For the molecule `CCC(=O)Nc1cccc(NC(=S)NC(=O)Cc2ccccc2)c1`, the z-score is -0.281.

Take `Cc1ccc(C(=O)NC(=S)Nc2ccccc2N2CCCC2)cc1[N+](=O)[O-]`: the z-score is 0.134.

For the molecule `CCOc1cc2[nH]c(=S)n(CCN3CCCCC3CC)c(=O)c2cc1OCC` (configuration not stated), the z-score was 1.73.

Molecule `Cc1cccc(OCC(O)CN2C(C)(C)CC(O)CC2(C)C)c1C` (configuration not stated) returned a z-score of 1.1.

`COC(=O)C(CC(C)C)NC(=O)c1ccc(F)cc1` (configuration not stated): the z-score is -0.19.

Consider `c1ccc(-c2noc(CSc3nnnn3C3CCCCC3)n2)cc1`, for which the z-score was -0.0529.

For the molecule `Cc1cccc(C(=O)NC(=S)NNC(=O)c2ccc(Cl)cc2)c1`, the z-score is 6.22 (active).

For `CCN(CC)C(=O)C(=O)N/N=C/c1ccc(Br)cc1`, the z-score stood at 0.0116.

`CCC1(C)Cc2c(sc3c2c(=O)n(C)c2nnc(SCC(=O)c4ccccc4)n32)CO1` (configuration not stated): the z-score was -0.469.

Consider `COc1ccc(NS(=O)(=O)c2cc(NC(=O)c3ccc(C)o3)ccc2N2CCCCC2)cc1`, for which the z-score is -0.024.

In turn, `O=C(CSc1ncccn1)N/N=C/c1cccc([N+](=O)[O-])c1` yielded a z-score of 1.35.

Take `Cc1ccc2c(c1)C(c1ccc(F)cc1)N(C(=O)C1CC1)CC(=O)N2` (configuration not stated): the z-score stood at 2.06.

Consider `COc1cc(-c2nc(-c3ccc(Br)o3)no2)cc(OC)c1OC`, for which the z-score is -0.294.

`CCOC(=O)c1c(C)oc2ccc(O)c(CN3CCCCC3)c12`: the z-score was 3.52 (active).

For `COc1ccc(OC)c(Nc2ncnc3c2cnn3-c2ccccc2)c1`, the z-score is -0.143.

`COC(=O)c1ccc2nc(Nc3nc4c(F)cc(F)cc4s3)sc2c1` came in with a z-score of 1.56.

The molecule `O=C(COC(=O)Cn1cnc2ccccc2c1=O)Nc1ccccc1Sc1ccc(Cl)cc1` gave a z-score of 0.148.

Regarding `Cc1nc2ccccc2nc1OCC(=O)N1CCN(c2ccccc2)CC1`, the z-score is -0.273.

On to `Cc1sc2nc(SCC(=O)NCc3ccco3)n(Cc3ccccc3)c(=O)c2c1C`, for which the z-score was -0.304.

The molecule `Cc1cc2cc(OCC(=O)O)ccc2n1C` showed a z-score of 0.494.
